The supplement of paper PMC9023506
Structures can show the parent of a compound that is named as a salt.

Test system: Danio rerio larvae (5 dpf)
Assay: optomotor response to fast red moving lines, difference vs DMSO (percentage points (treated minus DMSO)); higher = more of the behaviour than the DMSO vehicle control
Conditions: 10 µM; exposure time: 3 h pre-incubation + 3 h imaging
Experimental: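 5-dpf wild-type zebrafish larvae were imaged in 96-well plates. They were treated with 190 Tocris FDA-approved drugs at 10 µM (1 µl/ml DMSO) for 3 h before and 3 h during imaging at 28.5 °C, 48 larvae per drug. Automated image analysis gave % time moving and optomotor responses. Values are drug group mean minus DMSO vehicle mean (n=844), in percentage points, for 10 behaviours.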

Row | SMILES | optomotor response
1 | OC(CNCC(O)C1CCc2cc(F)ccc2O1)C1CCc2cc(F)ccc2O1 (stereo not given) [Nebivolol hydrochloride] | -19.6
2 | CC(C)(C#N)c1cc(Cn2cncn2)cc(C(C)(C)C#N)c1 [Anastrozole] | -1.59
3 | CCCc1nc(C(C)(C)O)c(C(=O)O)n1Cc1ccc(-c2ccccc2-c2nnn[nH]2)cc1 [Olmesartan] | -5.64
4 | Nc1ncn([C@@H]2O[C@H](CO)[C@@H](O)[C@H]2O)c(=O)n1 [5-Azacytidine] | 1.5
5 | CC[C@H](C)C(=O)O[C@H]1C[C@@H](C)C=C2C=C[C@H](C)[C@H](CC[C@@H]3C[C@@H](O)CC(=O)O3)[C@H]21 [Lovastatin] | -4.95
6 | Clc1ccccc1C(c1ccccc1)(c1ccccc1)n1ccnc1 [Clotrimazole] | 17.9
7 | C#C[C@]1(O)CC[C@H]2[C@@H]3CCC4=CC(=O)CC[C@@H]4[C@H]3CC[C@@]21CC [Levonorgestrel] | 9.62
8 | C[C@H]1O[C@H](O[C@H]2[C@H](O)[C@@H](O)[C@@H](O[C@H]3[C@H](O)[C@@H](O)C(O)O[C@@H]3CO)O[C@@H]2CO)[C@H](O)[C@@H](O)[C@@H]1N[C@H]1C=C(CO)[C@@H](O)[C@H](O)[C@H]1O (stereo not given in full) [Acarbose] | 12.4
9 | CC(C)N(CCCCOCC(=O)NS(C)(=O)=O)c1cnc(-c2ccccc2)c(-c2ccccc2)n1 [Selexipag] | -6.49
10 | CCCCc1nc(Cl)c(CO)n1Cc1ccc(-c2ccccc2-c2nnn[nH]2)cc1 [Losartan potassium] | -3.43
11 | NC(=O)N1c2ccccc2C=Cc2ccccc21 [Carbamazepine] | -9.08
12 | CC(C)Nc1cccnc1N1CCN(C(=O)c2cc3cc(NS(C)(=O)=O)ccc3[nH]2)CC1 [Delavirdine mesylate] | -17
13 | COCCCOc1cc(C[C@@H](C[C@H](N)[C@@H](O)C[C@H](C(=O)NCC(C)(C)C(N)=O)C(C)C)C(C)C)ccc1OC [Aliskiren hemifumarate] | 2.22
14 | CN1CC(=O)N2[C@H](c3ccc4c(c3)OCO4)c3[nH]c4ccccc4c3C[C@@H]2C1=O [Tadalafil] | -10.2
15 | CN(C)CCC[C@@]1(c2ccc(F)cc2)OCc2cc(C#N)ccc21 [Escitalopram oxalate] | -7.01
16 | CCOC(=O)c1ncn2c1CN(C)C(=O)c1cc(F)ccc1-2 [Flumazenil] | 9.89
17 | CCCCC(=O)N(Cc1ccc(-c2ccccc2-c2nnn[nH]2)cc1)[C@H](C(=O)O)C(C)C [Valsartan] | -0.58
18 | CCN(CC)CCNC(=O)c1c(C)[nH]c(/C=C2\C(=O)Nc3ccc(F)cc32)c1C [Sunitinib malate] | 10.6
19 | Cn1cnc([N+](=O)[O-])c1Sc1ncnc2[nH]cnc12 [Azathioprine] | 9.79
20 | CN(C)C(=N)NC(=N)N [Metformin hydrochloride] | 10.2

Row | SMILES | optomotor response
21 | O=c1[nH]c(=O)n([C@H]2C[C@H](O)[C@@H](CO)O2)cc1C(F)(F)F [Trifluorothymidine] | -0.769
22 | N#Cc1ccc2[nH]cc(CCCCN3CCN(c4ccc5oc(C(N)=O)cc5c4)CC3)c2c1 [Vilazodone hydrochloride] | -38.2
23 | C=CC(=O)N1CCC[C@@H](n2nc(-c3ccc(Oc4ccccc4)cc3)c3c(N)ncnc32)C1 [Ibrutinib] | -0.957
24 | COc1c(C)c2c(c(O)c1C/C=C(\C)CCC(=O)O)C(=O)OC2 [Mycophenolic acid] | 10.7
25 | CC(=O)NC[C@H]1CN(c2ccc(N3CCOCC3)c(F)c2)C(=O)O1 [Linezolid] | 5.73
26 | Nc1cc(N2CCCCC2)nc(N)[n+]1[O-] [Minoxidil] | 2.09
27 | CCCc1nc2c(C)cc(-c3nc4ccccc4n3C)cc2n1Cc1ccc(-c2ccccc2C(=O)O)cc1 [Telmisartan] | 7.51
28 | CCOC(=O)N1CCC(=C2c3ccc(Cl)cc3CCc3cccnc32)CC1 [Loratidine] | -26.1
29 | Cc1cc2c(s1)Nc1ccccc1N=C2N1CCN(C)CC1 [Olanzapine] | 9.42
30 | Cc1ccc(-c2cc(C(F)(F)F)nn2-c2ccc(S(N)(=O)=O)cc2)cc1 [Celecoxib] | -11.4
31 | CCCC1O[C@@H]2C[C@H]3[C@@H]4CCC5=CC(=O)C=C[C@]5(C)[C@H]4[C@@H](O)C[C@]3(C)[C@]2(C(=O)CO)O1 (stereo not given in full) [Budesonide] | 0.572
32 | Nc1ccn([C@@H]2O[C@H](CO)[C@@H](O)C2(F)F)c(=O)n1 [Gemcitabine hydrochloride] | 5.64
33 | NS(=O)(=O)Cc1noc2ccccc12 [Zonisamide] | -0.856
34 | CC(C)OC(=O)C(C)(C)Oc1ccc(C(=O)c2ccc(Cl)cc2)cc1 [Fenofibrate] | 19.2
35 | O=c1n(CCCN2CCN(c3cccc(Cl)c3)CC2)nc2ccccn12 [Trazodone hydrochloride] | 5.34
36 | CNCc1ccc(-c2[nH]c3cc(F)cc4c3c2CCNC4=O)cc1 [Rucaparib camsylate] | 3.57
37 | CC1(C)O[C@@H]2[C@@H](CO[C@@]3(COS(N)(=O)=O)OC(C)(C)O[C@@H]23)O1 [Topiramate] | -10.6
38 | CC(C)c1nc(CN(C)C(=O)N[C@H](C(=O)N[C@@H](Cc2ccccc2)C[C@H](O)[C@H](Cc2ccccc2)NC(=O)OCc2cncs2)C(C)C)cs1 [Ritonavir] | -9.38
39 | CCOc1nc2cccc(C(=O)O)c2n1Cc1ccc(-c2ccccc2-c2noc(=O)[nH]2)cc1 [Azilsartan] | -3.36
40 | C#CCN[C@@H]1CCc2ccccc21 [Rasagiline mesylate] | 0.354
